Results as given in PubChem BioAssay (Tox21).
Results filed as inconclusive are left out. Activity calls are given as the source filed them. Unless noted, calls come from the whole dose curve; as a rule, active = well fitted curve in the direction sought with a large enough effect in the repeat runs; inconclusive = weak or mixed curves; inactive = no such curve, though single readings can be large; an effect the other way counts as inactive or inconclusive.

What was measured:
[1] = qHTS assay to identify small molecule antagonists of the vitamin D receptor (VDR) signaling pathway - cell viability counter screen (AID 743225); note: nearly all actives have a fitted effect of over 50% in size
Method in brief: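 HEK293T VDR-bla; cpd + 1a,25-(OH)2D3 3 nM final, 16 h 37C/5% CO2; B/G FRET substrate 2 h RT; then CellTiter-Glo 30 min RT, luminescence.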

[2] = qHTS assay to identify small molecule agonists of the NFkB signaling pathway (AID 1159509; active = well fitted curve in the direction sought with a large enough effect in the signal ratio in the repeat runs, not every such curve was filed as active; the % refers to the signal ratio; note: series mostly up to about 61 µM)
Method in brief: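 NFkB-bla ME-180 cells with a beta-lactamase reporter under an NF-kB response element were plated overnight, treated with compounds in DMSO for 5 hr at 37 C, then loaded with FRET substrate for 1.5 hr at room temperature.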

[3] = qHTS assay to identify small molecule agonists of the NFkB signaling pathway - cell viability counter screen (AID 1159515; calls by dose curve; note: series mostly up to about 61 µM; nearly all actives have a fitted effect of over 55% in size)
Method in brief: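 Viability in NFkB-bla ME-180 cells was measured by CellTiter-Glo luminescence, 30 min room temperature, in wells already treated 5 hr with compounds and read for reporter FRET.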

[4] = qHTS assay to identify small molecule agonists of the endoplasmic reticulum stress response signaling pathway (AID 1159516; active = well fitted activation curve with a large enough effect in the signal ratio in the repeat runs, not every such curve was filed as active; the % refers to the signal ratio)
Method in brief: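 ER stress element reporter (bla) in HeLa. 1,500 cells/well, overnight attachment; 5 hr compound; 2 hr RT substrate; dual-emission fluorescence.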

[5] = qHTS assay to identify small molecule agonists of the endoplasmic reticulum stress response signaling pathway - cell viability counter screen (AID 1159517; calls by dose curve;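 note: HeLa cells carrying an ER stress response element beta-lactamase reporter; series mostly up to about 61 µM; nearly all actives have a fitted effect of over 50% in size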)
Method in brief: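 Cells, HeLa ESRE-bla; density, 1,500/well; dosing, 5 hr at 37 C, 5% CO2; readout, CellTiter-Glo luminescence after 30 min RT.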

[6] = qHTS assay to identify small molecule antagonists of the retinoid-related orphan receptor gamma (ROR-gamma) signaling pathway - cell viability counter screen (AID 1159520); note: nearly all actives have a fitted effect of over 50% in size
Method in brief: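 Cytotoxicity was read from cellular ATP (CellTiter-Glo luminescence) after 16 hr at 37 C with 1 uM doxycycline induction. The inducer was added 2 hr after compound transfer to Tet-on ROR gamma CHO cells.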

[7] = molecular target: Nuclear receptor ROR-gamma (Homo sapiens) (UniProt P51449); experiment: qHTS assay to identify small molecule antagonists of the retinoid-related orphan receptor gamma (ROR-gamma) signaling pathway (AID 1159521;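 note: CHO cells with doxycycline inducible ROR-gamma driving an RORE luciferase reporter; top concentration of the series differs between compounds; nearly all actives have a fitted effect of over 50% in size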)
Method in brief: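 Cells were plated, rested 4 h at 37 C, exposed to compounds for 2 h, then given 1 uM final doxycycline hyclate to induce RORγ expression. After 16 h, ONE-Glo luminescence from the ROR response element reporter was measured.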

[8] = qHTS assay to identify small molecule agonists of the AP-1 signaling pathway - cell viability counter screen (AID 1159525; calls by dose curve; note: nearly all actives have a fitted effect of over 55% in size)
Method in brief: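 Luminescent ATP readout (Cell Titer Glo, 30 min RT), normalised to DMSO and tetra n-octyl ammonium bromide controls. Cells were ME-180 AP-1-bla in 0.5% dialyzed FBS Opti-MEM, with a 5 h, 37 °C compound exposure.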

[9] = qHTS assay to identify small molecule agonists of the AP-1 signaling pathway (AID 1159526; calls by dose curve)
[10] = molecular target: Retinoic acid receptor RXR-alpha (Homo sapiens) (UniProt P19793); experiment: qHTS assay to identify small molecule agonists of the RXR signaling pathway (AID 1159527; calls by dose curve; note: nearly all actives have a fitted effect of over 35% in size)
Chain of Retinoic acid receptor RXR-alpha (Homo sapiens) (P19793 whole entry, looked up): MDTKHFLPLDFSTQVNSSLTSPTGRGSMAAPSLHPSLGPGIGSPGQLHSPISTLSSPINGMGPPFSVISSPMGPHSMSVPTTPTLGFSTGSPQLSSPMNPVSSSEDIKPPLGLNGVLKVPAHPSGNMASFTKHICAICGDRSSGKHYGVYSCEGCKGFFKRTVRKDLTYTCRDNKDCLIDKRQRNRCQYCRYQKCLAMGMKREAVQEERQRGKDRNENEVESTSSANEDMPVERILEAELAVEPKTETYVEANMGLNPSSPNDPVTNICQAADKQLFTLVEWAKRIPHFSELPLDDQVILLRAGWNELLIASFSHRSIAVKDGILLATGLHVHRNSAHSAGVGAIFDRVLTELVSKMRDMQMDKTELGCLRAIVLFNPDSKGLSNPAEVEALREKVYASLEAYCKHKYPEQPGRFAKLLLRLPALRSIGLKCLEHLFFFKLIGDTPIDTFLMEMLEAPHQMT
Method in brief: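 Cells plated at 2,000/well, rested 5 hr at 37 C, pin-dosed with DMSO compound solutions, incubated 16 hr, then loaded with B/G FRET substrate for 2 hr at RT before dual-emission fluorescence reading.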

[11] = qHTS assay to identify small molecule agonists of the RXR signaling pathway - cell viability counter screen (AID 1159529)
Method in brief: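 Steps: seed RXR-alpha-UAS-bla HEK 293T cells in assay medium containing 2% charcoal-stripped FBS; incubate 5 hr; add compounds in DMSO; incubate 16 hr at 37 C; after the bla read, add CellTiter-Glo and read luminescence at 30 min.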

[12] = qHTS assay to identify small molecule antagonists of the retinoid acid receptor (RAR) signaling pathway - cell viability counter screen (AID 1159551); note: nearly all actives have a fitted effect of over 35% in size
Method in brief: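 Following overnight attachment, C3RL4 reporter cells received DMSO-dissolved compounds and then retinol (1 uM final). Six hours later at 37 C, ATP content was measured by CellTiter-Glo luminescence.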

[13] = qHTS assay to identify small molecule antagonists of the retinoic acid receptor (RAR) signaling pathway (AID 1159552; note: nearly all actives have a fitted effect of over 50% in size)
Method in brief: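 Retinol at 1 uM final stimulated RARE-luciferase expression in C3RL4 cells exposed to test compounds for 6 hr at 37 C. Reduced luminescence, read 30 min after detection reagent, indicated pathway antagonism.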

[14] = qHTS assay to identify small molecule agonists of the retinoic acid receptor (RAR) signaling pathway (AID 1159553)
Method in brief: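 Cell line C3RL4, RARE luciferase reporter. Treatment: compounds in DMSO, 6 hr, 37 C, 5% CO2, after overnight plating. Detection: luminescence, 30 min RT after reagent.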

Measured: Potency

[O-][Br+2]([O-])O
inactive: all assays above

CCNP(=S)(OC)O/C(C)=C/C(=O)OC(C)C (stereo not given)
not listed: [14]
inactive: all other assays above

CNC(=O)NC(O)C(Cl)(Cl)Cl (stereo not given)
inactive: all assays above

Clc1ccc(C(Cl)(Cl)Cl)cn1
inactive: all assays above

O=P(O)(O)CN(CP(=O)(O)O)CP(=O)(O)O
inactive: all assays above

CN=CNc1ccc(C)cc1C
inactive: all assays above

C=C(Cl)CSC(=S)N(CC)CC
inactive: all assays above

CCCOc1nn(C(=O)NS(=O)(=O)c2ccccc2C(=O)OC)c(=O)n1C
inactive: all assays above

CCCC(C)(COC(N)=O)COC(N)=O
not listed: [14]
inactive: all other assays above

CCOP(=S)(OCC)SCCl
not listed: [14]
inactive: all other assays above

CC[C@H](N)c1ccccc1
not listed: [14]
inactive: all other assays above
